Experimental data reported in PubChem BioAssay (Tox21).
Records with an inconclusive call do not appear. Entries that show only a call come without a potency. Calls of active or inactive are those of the source. Calls come from the whole dose curve; as a rule, active = well fitted activation curve with a large enough effect in the repeat runs; inconclusive = weak or mixed curves; inactive = flat fitted curve, though single readings scatter.

test: A CellTox Green Cytotoxicity Assay to monitor cytotoxicity in HepG2 cells - 0 hour (AID 1224882); settings: CellTox Green fluorescence; series mostly up to 76.8 µM; note: nearly all actives have a fitted effect of over 35% in size; note: potency is the fitted concentration of half-maximal effect
Method in brief: (§1)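 HepG2 cells were seeded together with the CellTox Green dye at 600 cells/well, left 5 h at 37 C/5% CO2, then given compounds in DMSO. Fluorescence from dye bound to dead-cell DNA was read repeatedly over 40 h of treatment at 37 C.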

| Structure (SMILES) | Potency |
| --- | --- |
| CN1CCCN=C1COC(=O)C(O)(c1ccccc1)C1CCCCC1 (stereo not given) | inactive |
| CC(C)=CCC1C(=O)N(c2ccccc2)N(c2ccccc2)C1=O | inactive |
| CCn1cc(C(=O)O)c(=O)c2cc(F)c(N3CCNCC3)cc21 | inactive |
| O=C1Cc2ccccc2N1c1c(Cl)cccc1Cl | inactive |
| O=C1c2ccccc2C(=O)C1c1nc2ccccc2c(Br)c1O | inactive |
| COc1ccccc1N1CCN(CC(O)COc2cccc3ccccc23)CC1 (stereo not given) | inactive |
| COc1ccccc1Oc1c(NS(=O)(=O)c2ccc(C(C)(C)C)cc2)nc(-c2ncccn2)nc1OCCO | inactive |
| C[C@@H](O)[C@H]1C(=O)N2C(C(=O)O)=C([C@H]3CCCO3)S[C@H]12 | inactive |
| CCC(=O)OC | inactive |
| CCCCCCCCCI | inactive |
| Clc1ccc(Nc2nnc(Cc3ccncc3)c3ccccc23)cc1 | inactive |
| O=[N+]([O-])c1ccc(O/N=C/c2cc(Br)c(O)c(Br)c2)c([N+](=O)[O-])c1 | inactive |
| CCOC(=O)c1ccc(I)cc1 | inactive |
| COC(=O)[C@H]1[C@H]2C[C@@H]3c4[nH]c5cc(OC)ccc5c4CCN3C[C@H]2C[C@@H](OC(=O)/C=C/c2ccc(O)c(OC)c2)[C@@H]1OC | 26.8 µM (active) |
| CC[C@]1(O)C[C@H]2CN(CCc3c([nH]c4ccccc34)[C@@](C(=O)OC)(c3cc4c(cc3OC)N(C=O)[C@H]3[C@@](O)(C(=O)OC)[C@H](OC(C)=O)[C@]5(CC)C=CCN6CC[C@]43[C@@H]65)C2)C1 | inactive |
| O=Cc1c2ccccc2c(Cl)c2ccccc12 | inactive |
| CCCCCCCC/C=C\CCCCCCCCO | inactive |
| Nc1nnc(-c2ccc([N+](=O)[O-])o2)o1 | inactive |
| CC1(C)[C@@H](OC(=O)CCC(=O)O)CC[C@]2(C)[C@H]3C(=O)C=C4[C@@H]5C[C@@](C)(C(=O)O)CC[C@]5(C)CC[C@@]4(C)[C@]3(C)CC[C@@H]12 | inactive |

| Structure (SMILES) | Potency |
| --- | --- |
| FC(F)(F)c1ccccc1Cl | inactive |
| Nc1cccc2c1CN(C1CCC(=O)NC1=O)C2=O (stereo not given) | inactive |
| CCCCN1CCCC1C(=O)Nc1c(C)cc(C)cc1C (stereo not given) | 23.9 µM (active) |
| Cc1ccc(C(C)(C)O)cc1 | inactive |
| O=c1cc(-c2ccccc2)oc2cc(O)cc(O)c12 | inactive |
| OCCOCC#CCOCCO | inactive |
| CN1C(=O)c2ccccc2C1=O | inactive |
| CCN(CC)CCNC(=O)COc1ccc(OC)cc1 | inactive |
| CC(CC1c2ccccc2CCc2ccccc21)CN(C)C (stereo not given) | inactive |
| CCOc1ccccc1O[C@H](c1ccccc1)[C@H]1CNCCO1 | inactive |
| CC(=O)N/N=C/c1ccc([N+](=O)[O-])o1 | inactive |
| C[C@]12CC[C@@H]3c4ccc(O)cc4CC[C@H]3[C@@H]1CC[C@@H]2OC(=O)CCC1CCCC1 | inactive |
| CCC1NC(=O)c2cc(S(N)(=O)=O)c(Cl)cc2N1 (stereo not given) | inactive |
| CCC1CO1 (stereo not given) | inactive |
| CC(C)(C)C(=O)C(=O)O | inactive |
| Oc1ccc(Cl)c2cccnc12 | inactive |
| O=C(O)c1ccc(OCCCOc2ccc(C(=O)O)cc2)cc1 | inactive |
| CC1=Nc2ccc3ccccc3c2C1(C)C | inactive |

test: A CellTox Green Cytotoxicity Assay to monitor cytotoxicity in HepG2 cells - 32 hour (AID 1224883); settings: CellTox Green fluorescence; series mostly up to 76.8 µM; note: nearly all actives have a fitted effect of over 50% in size
Method in brief: as §1

| Structure (SMILES) | Potency |
| --- | --- |
| C[C@@]12CCC[C@H]1[C@@H]1CC[C@H]3C[C@@H](O)CC[C@]3(C)[C@H]1CC2 | inactive |
| Clc1ccc(Nc2nnc(Cc3ccncc3)c3ccccc23)cc1 | inactive |
| O[C@@H]1CO[C@H]2[C@@H]1OC[C@@H]2O | inactive |
| CC/C=C1/OC(=O)c2ccccc21 | inactive |

test: A CellTox Green Cytotoxicity Assay to monitor cytotoxicity in HEK293 cells - 8 hour (AID 1224884); settings: CellTox Green fluorescence; series mostly up to 76.8 µM; note: nearly all actives have a fitted effect of over 35% in size; note: potency is the fitted concentration of half-maximal effect
Method in brief: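 HEK293 cells premixed with CellTox Green dye were seeded at 600 cells/well and left 5 h at 37 C/5% CO2 before pin transfer of 23 nL compound in DMSO. Fluorescence from dye bound to dead-cell DNA was read during 40 h treatment.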

| Structure (SMILES) | Potency |
| --- | --- |
| CN1CCCN=C1COC(=O)C(O)(c1ccccc1)C1CCCCC1 (stereo not given) | inactive |
| CC(C)=CCC1C(=O)N(c2ccccc2)N(c2ccccc2)C1=O | inactive |
| CCn1cc(C(=O)O)c(=O)c2cc(F)c(N3CCNCC3)cc21 | inactive |
| O=C1Cc2ccccc2N1c1c(Cl)cccc1Cl | inactive |
| COc1ccccc1N1CCN(CC(O)COc2cccc3ccccc23)CC1 (stereo not given) | inactive |
| COc1ccccc1Oc1c(NS(=O)(=O)c2ccc(C(C)(C)C)cc2)nc(-c2ncccn2)nc1OCCO | inactive |
| C[C@@H](O)[C@H]1C(=O)N2C(C(=O)O)=C([C@H]3CCCO3)S[C@H]12 | inactive |
| CCC(=O)OC | inactive |
| CCCCCCCCCI | inactive |
| C[C@@]12CCC[C@H]1[C@@H]1CC[C@H]3C[C@@H](O)CC[C@]3(C)[C@H]1CC2 | inactive |
| CCOC(=O)c1ccc(I)cc1 | inactive |
| COC(=O)[C@H]1[C@H]2C[C@@H]3c4[nH]c5cc(OC)ccc5c4CCN3C[C@H]2C[C@@H](OC(=O)/C=C/c2ccc(O)c(OC)c2)[C@@H]1OC | 19 µM (active) |
| CC[C@]1(O)C[C@H]2CN(CCc3c([nH]c4ccccc34)[C@@](C(=O)OC)(c3cc4c(cc3OC)N(C=O)[C@H]3[C@@](O)(C(=O)OC)[C@H](OC(C)=O)[C@]5(CC)C=CCN6CC[C@]43[C@@H]65)C2)C1 | inactive |
| O=Cc1c2ccccc2c(Cl)c2ccccc12 | inactive |
| CCCCCCCC/C=C\CCCCCCCCO | inactive |
| Nc1nnc(-c2ccc([N+](=O)[O-])o2)o1 | inactive |
| CC1(C)[C@@H](OC(=O)CCC(=O)O)CC[C@]2(C)[C@H]3C(=O)C=C4[C@@H]5C[C@@](C)(C(=O)O)CC[C@]5(C)CC[C@@]4(C)[C@]3(C)CC[C@@H]12 | inactive |

| Structure (SMILES) | Potency |
| --- | --- |
| FC(F)(F)c1ccccc1Cl | inactive |
| O[C@@H]1CO[C@H]2[C@@H]1OC[C@@H]2O | inactive |
| Nc1cccc2c1CN(C1CCC(=O)NC1=O)C2=O (stereo not given) | inactive |
| CCCCN1CCCC1C(=O)Nc1c(C)cc(C)cc1C (stereo not given) | 15.1 µM (active) |
| Cc1ccc(C(C)(C)O)cc1 | inactive |
| CC/C=C1/OC(=O)c2ccccc21 | inactive |
| OCCOCC#CCOCCO | inactive |
| CN1C(=O)c2ccccc2C1=O | inactive |
| CC(CC1c2ccccc2CCc2ccccc21)CN(C)C (stereo not given) | inactive |
| CCOc1ccccc1O[C@H](c1ccccc1)[C@H]1CNCCO1 | inactive |
| CC(=O)N/N=C/c1ccc([N+](=O)[O-])o1 | inactive |
| C[C@]12CC[C@@H]3c4ccc(O)cc4CC[C@H]3[C@@H]1CC[C@@H]2OC(=O)CCC1CCCC1 | inactive |
| CCC1NC(=O)c2cc(S(N)(=O)=O)c(Cl)cc2N1 (stereo not given) | inactive |
| CCC1CO1 (stereo not given) | inactive |
| CC(C)(C)C(=O)C(=O)O | inactive |
| Oc1ccc(Cl)c2cccnc12 | inactive |
| O=C(O)c1ccc(OCCCOc2ccc(C(=O)O)cc2)cc1 | inactive |
